# In PubChem BioAssay AID1347416 (National Center for Advancing Translational Sciences (NCATS), 2020):
# The whole screen tested about 4,100 compounds, of which about 1,600 (39%) were called active. Not shown: some 25% with an inconclusive outcome. Some of the results follow. Unmarked numbers belong to inactive results. Calls follow the shape of the dose curve; as a rule, active = well fitted inhibition curve with a large enough effect; inconclusive = small, poorly fitted or top-dose-only effect; inactive = no such curve, though single readings can be large or run the other way.
# Assay: qHTS Validation assay for Inhibitors of Plasmodium falciparum Dd2 growth in vitro; also: nearly all actives have a fitted effect of over 70% in size
# Settings: P. falciparum Dd2 in RBCs, SYBR Green growth, 72 h; series mostly up to 28.7 µM; activity change, negative = inhibition: at the top concentration
# Summary of the method: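 P. falciparum Dd2-infected red blood cells (2.5% hematocrit, 0.3% parasitemia) grown 72 h at 37 °C under 5% O2 with compounds in a titration, 29 uM to 0.5 nM final. Growth read as SYBR Green-1 fluorescence after ~16 h lysis; artesunate 300 nM as positive control.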
# % is scaled to controls: 0 for no effect and ±100 for the full control effect; potency is read from the fitted curve at half-maximal effect.
SMILES,Potency,"activity change, negative = inhibition"
CC(C)NC(=O)N1CCCC(Cn2c(C3CC3)nc3cccnc32)C1 (stereo unspecified),–,6.13%
Cc1cccc(CNCc2ccccc2OCC(O)CN2CCSCC2)c1 (stereo unspecified),1500 nM (active),–
Cc1cc2c(c3oc(=O)c4ccccc4c13)CN(Cc1ccc(F)cc1)CO2,2660 nM (active),–
Cc1cccc(N2CCN(c3nc4ccccc4c4nnc(C)n34)CC2)c1C,5310 nM (active),–
COc1ccc(C(C)NC(=S)NC2CCCC2)cc1OC (stereo unspecified),6680 nM (active),–
Cc1cc(Nc2cccc(Cl)c2)nc(NCc2ccccc2)n1,8410 nM (active),–
O=C(Nc1ccc2c(N3CCCCC3)ncnc2c1)c1cc(F)cc(F)c1,1880 nM (active),–
O[C@@H]1CC(CNCC2CCCC2)(COc2ccc(C(F)(F)F)cn2)C[C@@H]1O (stereo partly specified),5310 nM (active),–
O=C(NCCc1c[nH]c2ccccc12)[C@@H]1C[C@H]2C(=O)NCCCCCCN(C(=O)c3ccco3)[C@H]2C1,10600 nM (active),–
COc1ccc(-c2cnc3[nH]cc(CC(=O)NCc4cccnc4)c3c2)cc1OC,1530 nM (active),–
CCOc1ccccc1NC(=O)c1c(NC(=O)COc2ccccc2)sc2c1CCCCC2,–,0%
CCN(CC)CCCNC(=O)c1ccc2c(c1)N(Cc1c(F)cccc1Cl)C(=O)c1ccccc1S2,944 nM (active),–
CN(C)CCNC(=O)c1ccc2c(c1)N(Cc1c(F)cccc1Cl)C(=O)c1ccccc1S2,2110 nM (active),–
COc1ccc(N(CC(=O)NCc2ccccc2)C(=O)CCC(=O)Nc2cc(C)ccn2)c(OC)c1,10600 nM (active),–
CCCCOc1ccc(C(=O)N/C(=C\c2cccc([N+](=O)[O-])c2)C(=O)OC(C)C)cc1,2110 nM (active),–
CCN(CC)CCN1C(=O)c2ccccc2NC1c1ccc(N(C)C)cc1 (stereo unspecified),4220 nM (active),–
Cc1cc(NC2CCCCC2)nc(NCc2ccccc2)n1,16800 nM (active),–
COCc1ccc2c(c1)c(OC(C)(C)C(=O)NCC1CCOCC1)nn2Cc1cccnc1,–,22.6%
CNC(=O)[C@@H]1C[C@H](Oc2cccnc2)CN1S(=O)(=O)c1ccc2c(c1)CCC2,–,10.2%
Cc1ccc(Oc2c(CCC(=O)NC(C)C)c(C)nn2-c2ccccc2)cc1,–,-18.5%
CCOc1ccc(-c2cn3c(n2)sc2cc(C(=O)NCCCc4ccccc4)ccc23)cc1,–,-30.3%

SMILES,Potency,"activity change, negative = inhibition"
C=CCNC(=S)N1CCN(c2ccc([N+](=O)[O-])cc2)CC1,4220 nM (active),–
CN1CCNc2nc(COc3ccc(Oc4ccccc4)cc3)n(Cc3ccccc3)c2C1=O,–,-10.4%
Cc1cc(C)cc(C(=O)Nc2ccc3c(N4CCCC4)ncnc3c2)c1,2370 nM (active),–
Cc1cc(NCc2ccco2)nc2cc(O)ccc12,6680 nM (active),–
CN(Cc1ccccc1)Cc1ccccc1OCC(O)CN1CCCCC1 (stereo unspecified),1500 nM (active),–
COc1ccccc1Cc1nc2ccccc2nc1SCC(=O)NCc1ccccc1Cl,2110 nM (active),–
CC1(CNc2ccccc2)COc2ccc(C(=O)NCc3cccc(F)c3)cc2N1 (stereo unspecified),–,-24.8% [at 43.1 µM]
CC(=O)Nc1ccc(CN2CC(N(C)c3ccccc3C)C2)cc1,12200 nM (active),–
O=[N+]([O-])c1ccc(N2CCN(C(=S)NC3CCCCC3)CC2)cc1,1880 nM (active),–
Cc1noc(C)c1S(=O)(=O)NCC(=O)N1CCCCCCNC(=O)CC1c1ccccc1 (stereo unspecified),–,4.88%
CN(C)Cc1cc(CC2(NCc3ccc(C#N)cc3)COC2)no1,–,20.6% [at 43.1 µM]
Cc1cc(Cl)ccc1-c1ccc(CNC2CN(C(=O)OC(C)(C)C)C2)cc1,–,37%
N#Cc1cccc(S(=O)(=O)N2CC(C(=O)NC3CCCCC3)C3(CCOCC3)C2)c1 (stereo unspecified),–,11.3%
Cc1ccc(CC(=O)NCc2nnc3c(-c4nc(C(C)C)no4)cccn23)cc1,–,2.86%
COc1ccc(OC)c(C2CCN(c3ncncn3)C2)c1 (stereo unspecified),–,20.9%
COc1ccccc1-c1nnc2sc(COc3ccc(F)cc3)nn12,–,-15%
O=C(NCC12CCC=C1N(CC1CC1)C(=O)CC2)Nc1cccc(F)c1 (stereo unspecified),–,3.63%
O=C(c1ccc2c(Cl)c3c(nc2c1)CCCC3)N1CCN(c2cccc(C(F)(F)F)c2)CC1,–,10.1%
CN(C)c1ccc(CN2CCC3(C2)C(=NC2CCCC2)NC(=O)N3c2cccnc2)cc1 (stereo unspecified),–,-33.1%
CCCCN(CC)CCCNC(=O)c1ccc2c(c1)N(Cc1ccc(C)cc1)C(=O)c1ccccc1S2,1880 nM (active),–
O=C(Nc1ccc2c(N3CCCCC3)ncnc2c1)c1ccc(F)c(F)c1,4730 nM (active),–

SMILES,Potency,"activity change, negative = inhibition"
O[C@H]1[C@H](NCc2ccc(-c3ccccc3)cc2)[C@H]2CO[C@H](O2)[C@@H]1Oc1ccccc1,–,-7.84% [at 43.1 µM]
COc1cccc(CC(=O)NCCn2ccn3nc(-c4ccc(C)cc4C)cc3c2=O)c1,–,-12.7%
CCN1Cc2nc(OC)c(CNC(=O)C(C)n3cc(C)cn3)cc2C1=O (stereo unspecified),–,0%
COc1ccc([C@@H]2CN(C(=O)CCc3c(C)noc3C)C[C@H]2N(C)C)cc1,–,4.96%
CC(C)OCCCNc1sc(S(=O)(=O)c2ccccc2)nc1S(=O)(=O)c1ccc(Cl)cc1,266 nM (active),–
O=C(CCc1nc2ccccc2[nH]1)N1C[C@@H](CO)[C@H](c2ccccn2)C1,–,41.4%
O=C(Cc1c[nH]c2ncc(-c3ccc(Cl)cc3)cc12)NCc1cccnc1,1720 nM (active),–
CC(=O)Nc1ccc(Nc2cc(C)nc(Nc3ccc(NC(C)=O)cc3)n2)cc1,3350 nM (active),–
CC(C)c1ccccc1OCC(O)CN(CC(O)COc1cccc2ccccc12)C(C)C (stereo unspecified),2370 nM (active),–
CCC(C)NC(=O)N1CC(c2nc(CCOCC3CCOCC3)no2)C1 (stereo unspecified),–,22.5%
COc1ccc2c(C)c(C(=O)N3CC(Oc4c(C)cccc4C)C3)oc2c1,–,41.8%
O=C(Nc1ccc2c(N3CCCC3)ncnc2c1)c1cccc(F)c1,4730 nM (active),–
CN(C)C(=O)C1CN(C(=O)Nc2cccc(Br)c2)CC12CCOCC2 (stereo unspecified),–,8.32%
CC(C)CNC(=O)C(C)(C)Oc1nn(CC2CC2)c2ccc(CN3CCCC3)cc12,19300 nM (active),–
CC[C@@]1(O)CCN(C(=O)c2cccc(-c3cccc(OC)c3)c2)C[C@H]1O,–,36.8%
CCCCNc1cc(C)nc(NCc2ccccc2)n1,9440 nM (active),–
CCOc1ccc(C(C)NC(=S)NC2CCCCC2)cc1OCC (stereo unspecified),211 nM (active),–
CCCCOC(=O)N1CCC(N2CCCC(C(=O)N3CCOCC3)C2)CC1 (stereo unspecified),–,35%
CCN1CCN(C(=O)c2ccc3c(c2)N(Cc2c(F)cccc2Cl)C(=O)c2ccccc2S3)CC1,8.4 nM (active),–
